The record followed here is PubChem BioAssay (EPA / NIEHS).

Each structure is given as a SMILES string. Values joined by “and” are separate entries in the source; they are usually repeats but may differ in a detail not shown here. Equal entries are not always repeated. A structure can be active in one record and inactive in another. Active and inactive are the calls of the source. Rule for the calls: active = hit-call score of the fitted dose curve at least 0.9, where 1 is the maximum; inactive = score below 0.9.

Assay [1] is described as follows: ATG_PBREM_CIS: Attagene CIS-FACTORIAL HepG2 Assay for human Phenobarbital-responsive Enhancer Module (PBREM) (AID 2282955). To be noted: HepG2 PBREM cis-reporter, Attagene multiplexed transcription; actives raise or lower the signal. The method in brief:
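HepG2 cells transiently transfected with multiple cis-regulated reporter units measure endogenous transcription factor activity; 24 h compound exposure. Reporter mRNA quantified by RT-PCR, fluorescent labelling, HpaI digestion and capillary electrophoresis; bidirectional fit versus DMSO.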

Assay [2] concerns the target Paired box protein Pax-6 (Homo sapiens) (UniProt P26367). Nature of the assay: ATG_Pax6_CIS: Attagene CIS-FACTORIAL HepG2 Assay for human Paired Box 6 (PAX6) (AID 2282956). To be noted: HepG2 CIS-FACTORIAL PAX6 reporter transcription, RNA readout; actives raise or lower the signal. The procedure, abridged:
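Readout: reporter transcript fluorescence after RT-PCR and capillary electrophoresis. Cells: HepG2, transiently transfected with cis-regulated MRTUs. Exposure 24 h. Gain or loss of signal fitted bidirectionally relative to DMSO.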

Assay [3] is described as follows: ATG_PXRE_CIS: Attagene CIS-FACTORIAL HepG2 Assay for human Pregnane X Receptor Element (PXRE) (AID 2282957). To be noted: HepG2 Attagene CIS-FACTORIAL PXRE reporter, mRNA; actives raise or lower the signal. The procedure, abridged:
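Using HepG2 transfected with multiple reporter transcription units, endogenous factor-driven transcription was scored as reporter mRNA after 24 h exposure.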

Assay [4] is described as follows: ATG_Sox_CIS: Attagene CIS-FACTORIAL HepG2 Assay for human SRY-box transcription factor (SOX) (AID 2282960). To be noted: HepG2 Attagene cis-factorial SOX reporter, mRNA; actives raise or lower the signal. The method in brief:
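HepG2 cells transiently transfected with multiple cis-regulated reporter units, then dosed for 24 h. Reporter mRNA quantified by RT-PCR, fluorescent labelling, HpaI digestion and capillary electrophoresis; bidirectional fit versus DMSO.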

Assay [5] concerns the target Transcription factor Sp1 (Homo sapiens) (UniProt P08047). Kind of assay: ATG_Sp1_CIS: Attagene CIS-FACTORIAL HepG2 Assay for human Specificity Protein 1 (Sp1) (AID 2282961). The following applies: HepG2 Sp1 cis-reporter transcription, actives raise or lower the signal. The procedure, abridged:
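HepG2 cells transiently transfected with multiplexed cis-regulated reporter constructs, chemical exposure 24 h. Reporter mRNA quantified by RT-PCR with capillary electrophoresis; bidirectional fit relative to DMSO.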

The nature of assay [6]: ATG_SREBP_CIS: Attagene CIS-FACTORIAL HepG2 Assay for human Sterol Regulatory Element Binding (SREBP) (AID 2282962). The following applies: HepG2 Attagene cis-factorial SREBP reporter, mRNA; actives raise or lower the signal. The method in brief: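 Readout: fluorescent reporter-transcript peaks resolved by capillary electrophoresis after RT-PCR. Cells were human HepG2 carrying transfected cis-promoter reporter constructs, dosed for 24 h. Gain or loss of signal was fitted against DMSO controls.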

Assay [7] concerns the target Signal transducer and activator of transcription 3 (Homo sapiens) (UniProt P40763). Nature of the assay: ATG_STAT3_CIS: Attagene CIS-FACTORIAL HepG2 Assay for human Signal Transducer and Activator of Transcription 3 (STAT3) (AID 2282963). To be noted: HepG2, Attagene cis-factorial STAT3 reporter transcription; actives raise or lower the signal. The method in brief: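 HepG2, MRTU-transfected, 24 h dosing. RNA → RT → PCR → FAM label → HpaI → CE. Bidirectional fit vs DMSO.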

A short description of assay [8]: ATG_TA_CIS: Attagene CIS-FACTORIAL HepG2 Assay for human TA Basal Promoter (AID 2282964). To be noted: HepG2 Attagene CIS-factorial TA basal promoter reporter; actives raise or lower the signal. The procedure, abridged:
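Background internal-marker endpoint from a 52-component HepG2 cis-reporter panel. Cells treated 24 h; reporter transcripts quantified via RT-PCR and CE fluorescence against DMSO baseline.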

Assay [9] is described as follows: ATG_PPRE_CIS: Attagene CIS-FACTORIAL HepG2 Assay for human Peroxisome Proliferator-activated Response Element (PPRE) (AID 2282958). The following applies: HepG2 PPRE cis-element reporter, Attagene transcription factor profiling; actives raise or lower the signal. The method in brief: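 HepG2 cells are transiently transfected with multiplexed cis-promoter reporter units to report endogenous PPAR activity. After 24 h dosing, reporter mRNA is read by RT-PCR and capillary electrophoresis. Fitting is bidirectional against DMSO.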

Assay [10] in a line: ATG_RORE_CIS: Attagene CIS-FACTORIAL HepG2 Assay for human RAR-related Orphan Receptor Element (RORE) (AID 2282959). The following applies: HepG2 Attagene cis-factorial RORE reporter, mRNA; actives raise or lower the signal. The procedure, abridged: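 HepG2 cells carrying transiently transfected cis-regulated reporter units; RORE-driven reporter mRNA quantified 24 h post-dosing by RT-PCR, 6-FAM primer extension, HpaI digestion and capillary electrophoresis. Bidirectional fit versus DMSO.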

Chain of Transcription factor Sp1 (Homo sapiens) (P08047 whole entry, looked up): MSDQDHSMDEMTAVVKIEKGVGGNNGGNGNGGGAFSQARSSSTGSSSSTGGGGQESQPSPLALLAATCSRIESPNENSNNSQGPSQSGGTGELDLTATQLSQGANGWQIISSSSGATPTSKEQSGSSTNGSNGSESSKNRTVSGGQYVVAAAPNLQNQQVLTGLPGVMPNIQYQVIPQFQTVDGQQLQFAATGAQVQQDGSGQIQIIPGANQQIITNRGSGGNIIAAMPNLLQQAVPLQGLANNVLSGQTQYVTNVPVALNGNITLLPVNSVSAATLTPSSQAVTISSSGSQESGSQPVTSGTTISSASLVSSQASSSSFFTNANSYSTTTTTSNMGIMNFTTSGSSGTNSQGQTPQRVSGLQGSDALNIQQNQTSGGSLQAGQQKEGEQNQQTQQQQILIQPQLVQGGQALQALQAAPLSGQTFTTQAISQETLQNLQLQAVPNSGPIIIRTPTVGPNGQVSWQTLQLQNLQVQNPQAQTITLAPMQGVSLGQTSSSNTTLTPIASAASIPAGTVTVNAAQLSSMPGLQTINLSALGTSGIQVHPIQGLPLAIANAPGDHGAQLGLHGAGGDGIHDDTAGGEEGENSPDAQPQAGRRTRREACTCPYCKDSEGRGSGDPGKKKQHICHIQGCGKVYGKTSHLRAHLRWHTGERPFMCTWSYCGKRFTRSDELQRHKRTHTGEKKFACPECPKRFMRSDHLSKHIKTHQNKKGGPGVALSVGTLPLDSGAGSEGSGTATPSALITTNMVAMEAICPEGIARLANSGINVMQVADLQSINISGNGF
Chain of Paired box protein Pax-6 (Homo sapiens) (P26367 whole entry, looked up): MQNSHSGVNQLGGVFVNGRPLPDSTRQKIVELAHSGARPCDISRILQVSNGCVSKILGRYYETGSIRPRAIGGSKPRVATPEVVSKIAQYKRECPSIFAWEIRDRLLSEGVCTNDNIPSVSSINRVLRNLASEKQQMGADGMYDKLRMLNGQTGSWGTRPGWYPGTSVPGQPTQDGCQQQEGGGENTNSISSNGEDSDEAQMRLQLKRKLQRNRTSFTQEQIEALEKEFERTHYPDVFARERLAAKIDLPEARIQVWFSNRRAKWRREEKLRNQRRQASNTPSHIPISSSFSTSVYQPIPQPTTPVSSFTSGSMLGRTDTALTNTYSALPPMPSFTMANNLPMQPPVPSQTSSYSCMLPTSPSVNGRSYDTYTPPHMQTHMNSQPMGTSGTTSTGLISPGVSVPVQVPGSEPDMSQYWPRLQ
Chain of Signal transducer and activator of transcription 3 (Homo sapiens) (P40763 whole entry, looked up): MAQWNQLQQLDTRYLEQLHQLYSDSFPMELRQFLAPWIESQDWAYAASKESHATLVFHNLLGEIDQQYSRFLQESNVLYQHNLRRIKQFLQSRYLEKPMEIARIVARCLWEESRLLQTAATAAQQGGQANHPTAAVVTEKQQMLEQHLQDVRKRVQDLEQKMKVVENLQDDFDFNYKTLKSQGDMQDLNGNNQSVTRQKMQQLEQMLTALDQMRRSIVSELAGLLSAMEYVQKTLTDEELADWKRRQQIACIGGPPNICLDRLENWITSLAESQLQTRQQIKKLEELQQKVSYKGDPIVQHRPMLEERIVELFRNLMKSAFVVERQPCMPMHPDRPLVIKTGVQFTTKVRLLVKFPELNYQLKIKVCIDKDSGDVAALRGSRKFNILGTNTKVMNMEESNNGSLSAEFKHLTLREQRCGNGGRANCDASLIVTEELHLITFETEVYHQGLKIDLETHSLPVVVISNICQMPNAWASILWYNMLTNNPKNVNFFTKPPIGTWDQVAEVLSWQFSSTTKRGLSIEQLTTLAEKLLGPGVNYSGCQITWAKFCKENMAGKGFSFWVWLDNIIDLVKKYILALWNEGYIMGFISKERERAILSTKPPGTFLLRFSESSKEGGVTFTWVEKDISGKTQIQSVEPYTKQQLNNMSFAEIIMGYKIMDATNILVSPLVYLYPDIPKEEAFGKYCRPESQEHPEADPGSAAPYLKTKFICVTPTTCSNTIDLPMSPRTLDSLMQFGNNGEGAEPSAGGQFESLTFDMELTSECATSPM

On to `O=S(=O)(O)c1cc(S(=O)(=O)O)c2c(N=Nc3ccccc3)c(O)ccc2c1`, for which the result in assay [1], in [2], in assay [3], in [4], in [5] and in assay [6] was inactive. Moreover, the compound was classed as inactive in [7] and in assay [8].

`Nc1ccc(N)c([N+](=O)[O-])c1`: the result in assay [1], in assay [2], in assay [3], in assay [4], in assay [5] and in assay [6] was inactive. In addition, the compound was classed as inactive in assay [7] and in assay [8].

As for `CC1=CCC(=C(C)C)CC1`, the result in assay [1], in [2], in assay [4], in [5], in [6] and in assay [7] was inactive. For the same compound, the call in assay [8] was inactive. Moreover, the AC50 in assay [3] was 5.48 µM (active).

With `CN(C)C`, the result in [1], in [2], in assay [3], in [4], in [5] and in assay [6] was inactive. In addition, the compound was classed as inactive in [7] and in assay [8].

Regarding `CCCC(O)C(CC)CO` (stereo unspecified), the compound was classed as inactive in assay [2], in assay [9], in assay [10], in [4], in assay [5] and in assay [6]. For the same compound, the compound was called inactive in [7] and in [8]. Also, in [3], the concentration at half-maximal activity (AC50) was 47.6 µM (active).

As for `CCCCCCCCOC(=O)c1ccc(O)cc1`, the result in assay [1], in assay [2], in [4], in assay [5], in [6] and in assay [7] was inactive. In addition, the result in assay [8] was inactive. Besides, in [3], the AC50 is 13.4 µM (active).

In the case of `O=C(O)c1ccccc1O`, the outcome in assay [1], in assay [2], in assay [3], in assay [10], in assay [4] and in assay [5] was inactive. The call in assay [6], in assay [7] and in [8] was inactive.

Consider `CC(=O)N(C)C`, for which the outcome in [1], in [2], in assay [3], in [10], in assay [4] and in [5] was inactive. Moreover, the result in assay [6], in assay [7] and in [8] was inactive.

Turning to `COc1ccc(N)c(C)c1`, the AC50 in assay [1] is 181 µM (active); in [3] it was 27.3 µM (active). For the same compound, the outcome in [2], in assay [10], in assay [4], in assay [5], in assay [6] and in assay [7] was inactive. Moreover, in [8], the compound was classed as inactive.

Regarding `C=COCC1CCC(COC=C)CC1` (stereo unspecified), the outcome in assay [1], in assay [2], in [3], in assay [10], in [4] and in assay [5] was inactive. Moreover, the call in assay [6], in [7] and in assay [8] was inactive.

As for `CC(=N[Si](C)(C)C)O[Si](C)(C)C`, the result in assay [1], in assay [2], in assay [3], in assay [10], in assay [4] and in assay [5] was inactive. Besides, the call in assay [6], in assay [7] and in assay [8] was inactive.

For `C#C[C@]1(O)CC[C@H]2[C@@H]3CCc4cc(O)ccc4[C@H]3CC[C@@]21C`, the call in assay [2], in assay [3], in [9], in assay [10], in assay [4] and in [5] was inactive. Further, the result in [6], in assay [7] and in [8] was inactive. Further, the concentration at half-maximal activity (AC50) in assay [3] was 3.19 µM (active) [middle of 4 runs]; in [10], 67.3 µM (active) and 60.7 µM (active) and 26.4 µM (active); in assay [4] it was 130 µM (active) and 54.9 µM (active); in assay [5], 169 µM (active) and 44.8 µM (active); in assay [7] it was 68 µM (active) and 155 µM (active); in [8] it was 132 µM (active).

For the compound `C=CCCCCCCCCC(=O)OCC`, the result in assay [1], in assay [2], in assay [3], in [10], in [4] and in [5] was inactive. Further, the result in assay [6], in assay [7] and in assay [8] was inactive.

Turning to `CCCCOCCOC(=O)c1ccccc1C(=O)OCCOCCCC`, the result in [1], in assay [2], in assay [10], in assay [4], in assay [5] and in [6] was inactive. Also, the outcome in assay [7] and in assay [8] was inactive. Also, the concentration at half-maximal activity (AC50) in assay [3] is 5.46 µM (active).

As for `CC12CCC(C1)C(C)(C)C2O` (stereo unspecified), the outcome in assay [1], in assay [2], in assay [3], in assay [10], in assay [4] and in [5] was inactive. The call in assay [6], in [7] and in [8] was inactive.

For the compound `OC[C@H]1O[C@@H](O[C@H]2[C@H](O)[C@@H](O)[C@H](O)O[C@@H]2CO)[C@H](O)[C@@H](O)[C@H]1O`, the result in [1], in assay [2], in [3], in assay [4], in assay [5] and in [6] was inactive. The compound was called inactive in [7] and in assay [8].

As for `CCCCN(CCO)CCO`, the outcome in assay [1], in [2], in [3], in [10], in assay [4] and in [5] was inactive. The call in [6], in [7] and in [8] was inactive.

Take `S=c1[nH][nH]c(=S)s1`: the result in [1], in assay [2], in assay [3], in assay [10], in [4] and in [5] was inactive. In addition, the result in assay [6], in assay [7] and in assay [8] was inactive.

For `CCCCCCCCCCCCOC(C)=O`, the outcome in [2], in [3], in [9], in assay [10], in assay [4] and in assay [5] was inactive. Besides, the compound was classed as inactive in assay [6], in [7] and in assay [8].

On to `CN1CCc2cccc3c2[C@H]1Cc1ccc(O)c(O)c1-3`, for which the outcome in assay [1], in [2], in assay [4], in assay [5], in assay [7] and in [8] was inactive. In addition, the results for the AC50 in [3] and in assay [6] were 1.26 µM (active) and 13.3 µM (active), respectively.

As for `O=S1(=O)CC(Cl)(Cl)C(Cl)(Cl)C1`, the AC50 in assay [2] is 5.97 µM (active). The outcome in assay [3], in assay [9], in [10], in assay [4], in assay [5] and in assay [6] was inactive. Moreover, the outcome in [7] and in assay [8] was inactive.

On to `CCCCOCC(C)OCC(C)O` (stereo unspecified), for which the outcome in [1], in [2], in [3], in assay [10], in assay [4] and in assay [5] was inactive. The compound was called inactive in assay [6], in [7] and in [8].

`CCCCCCCC1CCCC1=O` (stereo unspecified): the compound was called inactive in assay [2], in assay [9], in assay [10], in assay [4], in assay [5] and in assay [6]. Also, the call in assay [7] and in assay [8] was inactive. The concentration at half-maximal activity (AC50) in assay [3] is 27.9 µM (active).

On to `CCCC1CCC(=O)CC1`, for which the outcome in assay [1], in assay [2], in assay [10], in assay [4], in assay [5] and in assay [6] was inactive. In addition, the result in assay [7] and in [8] was inactive. Further, the AC50 in [3] was 27.6 µM (active).

In the case of `CC(=O)CCc1ccc(O)cc1`, the call in assay [2], in assay [3], in [9], in assay [10], in assay [4] and in assay [5] was inactive. The call in [6], in assay [7] and in assay [8] was inactive.

Take `CCCCCCC(O)CCOC(C)=O` (stereo unspecified): the compound was called inactive in [2], in assay [9], in assay [10], in assay [4], in assay [5] and in assay [6]. The result in assay [7] and in assay [8] was inactive. Moreover, the AC50 in [3] was 18.6 µM (active).

Regarding `CC(C)Cc1ccccc1`, the result in assay [2], in assay [3], in assay [9], in assay [10], in assay [4] and in assay [5] was inactive. The compound was classed as inactive in [6], in [7] and in assay [8].

Consider `CCC(C)(C)C1CCC(=O)CC1`, for which the outcome in assay [2], in [9], in assay [10], in assay [4], in assay [5] and in assay [6] was inactive. Besides, the outcome in assay [7] and in [8] was inactive. The concentration at half-maximal activity (AC50) in assay [3] was 5.24 µM (active).
